Among all 63,000 compounds or so, about 1,100 (1.7%) were called active. Many of the other results were omitted from the sample, so actives are more common in it than they were. Entries with a potency or affinity are not part of this list. Unmarked numbers belong to inactive results. Cut-off read from the data, not from the text of the source: active = cytotoxicity above about 50%; inactive = the rest.

The assay in a line: HPDE-C7 pancreatic duct cell viability loss – fluorescence, HTS (AID 430).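 Note: cells exposed to compound for 48 hours before viability readout; 0% = vehicle and 100% = reference cytotoxic drug.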 To be noted: HPDE-C7 pancreatic duct cells viability, at 10 µM, active compounds read high.
Consider `COc1ccc(C2(CCN)CC(C)N(C)CC2C)cc1` (centres undefined), for which the cytotoxicity was -5.8%.

For `CCOc1ccc(N=C(NC#N)SC)cc1`, the cytotoxicity was -2.8%. The figure for `C/C=C(/C(=C/C)c1ccc(O)cc1)c1ccc(O)cc1` is 106% (active).

For the molecule `c1ccc(-c2cnc(CSc3ncnc4sccc34)o2)cc1`, the cytotoxicity was -9%.

`FC(F)(F)c1cc(-c2ccco2)nc(-n2nc(C(F)(F)F)cc2C2CC2)n1`: the cytotoxicity was 5.7%. As to `CCCCNC(=O)c1c(N)n(/N=C/c2cccnc2)c2nc3ccccc3nc12`, the cytotoxicity is 4%. As to `O=C1c2ccccc2NC(c2ccccn2)N1c1ccc(Cl)cc1` (centres undefined), the cytotoxicity is -4.1%.

On to `CC(C)Cn1c(=O)c(C(=O)Nc2ccncc2)c(O)c2ccccc21`, for which the cytotoxicity was 53.2% (active).

`CCOC(=O)Cc1csc(NC(=O)CCS(=O)(=O)Cc2ccccc2)n1`: the cytotoxicity was 0%. In the case of `CCc1nnc(NC(=O)CSc2nnc(-c3ccccc3OC)n2-c2ccccc2)s1`, the cytotoxicity is -8.7%. The figure for `CCCCCc1c(C)nc(Nc2nc(C)c3cc(OC)ccc3n2)[nH]c1=O` is -0.5%; for `COCCNC(=O)NC(=O)COC(=O)C12CC3CC(CC(NC(C)=O)(C3)C1)C2` it is -1.4%; for `CC(=O)Nc1nc2c(F)cccc2s1` it is 9.8%. On to `Cc1ccc(N2CCN(CCc3nc4cc(NS(C)(=O)=O)ccc4n3C)CC2)cc1`, for which the cytotoxicity was -22.1%. `CC(C)c1cc(C(=O)Nc2cccc(Cl)c2)no1`: the cytotoxicity is 1.6%. The figure for `COc1ccc(-c2noc(-c3cc(Cl)ccc3Cl)n2)cc1OC` is -2.3%. Regarding `COc1ccccc1N1CCN(C(=O)c2cc3c(=O)n(C)c4ccccc4c3n2C)CC1`, the cytotoxicity is 29%. As to `O=C(CCCOc1ccc(Cl)cc1)N1CCOCC1`, the cytotoxicity was -10.1%.

For the molecule `CCOc1cccc(C(=O)Nc2ccc(N(CC)CC)cc2)c1`, the cytotoxicity is 79.8% (active). For `COc1ccc(-c2cc(C(F)(F)F)nc(SCC(=O)Nc3cc(C)on3)n2)cc1`, the cytotoxicity is -21.7%. On to `O=C(NC1CCCCC1)NC1CCN(S(=O)(=O)c2ccc3c(c2)OCCO3)CC1`, for which the cytotoxicity is -1.5%. The figure for `O=C(NCCCN1CCN(CCCNC(=O)c2ccc(F)cc2)CC1)c1ccc(F)cc1` is -6.2%; for `N#CCC(=O)N1CCn2c1nc1ccccc12` it is -11.2%; for `Cc1c(C(=O)O)sc2ncnc(N3CCCCC3C)c12` (centres undefined) it is 9.8%.

Regarding `CCOC(=O)Cc1csc(NC(=O)c2cccc(N3C(=O)CCC3=O)c2)n1`, the cytotoxicity was -14.9%. With `COCCN1CSC(=S)N(Cc2ccco2)C1`, the cytotoxicity was 50.6% (active). For the molecule `O=C(NCc1ccccn1)c1ccc(COc2ccc(Cl)cc2)o1`, the cytotoxicity was 4.2%. As for `COc1ccccc1C1C=C(c2ccccc2)Nc2nnnn21` (centres undefined), the figure is 29.6%; as for `Cc1ccc2[nH]c3c(c2c1)CCC3=O`, -7.5%; as for `Cc1csc(NC(=O)c2ccco2)n1`, -14.7%. `c1coc(CNc2nc(N3CCCCC3)nc3ccccc23)c1`: the cytotoxicity is 25.2%. As for `Cc1ccc(-n2c(SCC(=O)Nc3ccc4c(c3)OCO4)nnc2-c2ccoc2C)cc1`, the figure is 36.3%; as for `CCOC(=O)c1sc(NC(=O)c2cccc(S(=O)(=O)N3CCN(C)CC3)c2)cc1C`, 51% (active). Consider `CCOc1ccc(N(CC(N)=O)S(=O)(=O)c2ccc(F)cc2)cc1`, for which the cytotoxicity was -0.6%. As for `COc1ccccc1-c1cc(C(F)(F)F)nc(N2CCCC2)n1`, the figure is -25.6%.

On to `COc1cc(C2C(C#N)=C(C)NC3=C2C(=O)CC(C)(C)C3)ccc1O` (centres undefined), for which the cytotoxicity is -9.2%. With `CSc1nc2cc(F)c(F)cc2n1C`, the cytotoxicity was -9.5%. As for `CC(NC(=O)Cn1cnc2c1c(=O)n(C)c(=O)n2C)c1ccccc1` (centres undefined), the figure is -1.6%; as for `O=C1N2CN(C(c3ccccc3)c3ccccc3)CN=C2SC1(CO)CO`, -13.8%; as for `CCOC(=O)C1=C(C)NC2=C(C(=O)CCC2)C1c1ccc(N(C)C)cc1` (centres undefined), 1.2%. On to `COC(=O)c1ccccc1NC(=O)c1ccc(-c2ccccc2F)o1`, for which the cytotoxicity is 88.4% (active). As to `COCC(C)NC(=O)c1cc(-c2cccc(OC)c2)on1` (centres undefined), the cytotoxicity was -3.6%. As for `CCn1c(N)c(C(=O)NCc2ccco2)sc1=S`, the figure is -6.5%; as for `CCOC(=O)C1CCCN(CCCc2ccccc2)C1` (centres undefined), -2.8%.

As for `Nn1c(-c2cccs2)nc2sc3c(c2c1=O)CCCC3`, the cytotoxicity was -1.4%. The figure for `CCN1CCN(c2c(Cl)cccc2NC(=O)c2ccc(Br)o2)CC1` is 1.5%; for `Cc1ccc(S(=O)(=O)Cn2nnnc2C(CC(C)C)N2CCN(C(=O)c3ccco3)CC2)cc1` (centres undefined) it is 4.4%. With `O=C(NC1CCCCCC1)c1c(O)c2ccccc2[nH]c1=O`, the cytotoxicity was -4.9%.

For `COc1ccccc1NC(=O)C(O)C(O)C(=O)Nc1ccccc1OC` (centres undefined), the cytotoxicity is 6.7%. As to `CC1(C)c2ssc(=S)c2-c2ccccc2N1C(=O)c1ccco1`, the cytotoxicity is -13.6%.

Consider `CCn1c2ccccc2c2cc(NC(=O)c3ccco3)ccc21`, for which the cytotoxicity was 57.2% (active). As for `Cc1cc(Nc2cc(C)on2)n2ncnc2n1`, the figure is 1.6%; as for `CNC(=O)/C(=N\O)c1ccccc1`, -14.1%; as for `Cc1ccc(-c2[nH]c(=O)n3ccncc23)s1`, -9.9%. As for `Cc1ccc2c(c1)c1c(n2CC(O)Cn2c(C)nc3ccccc32)/C(=N\O)CCC1` (centres undefined), the figure is 113% (active). As for `O=C(Oc1cccc(Oc2ccccc2)c1)N1CCOCC1`, the cytotoxicity was -6.3%. With `N=c1c2c(n(Cc3ccc(Cl)c(Cl)c3)c3c1CCC3)CCCC2`, the cytotoxicity is 63.8% (active). The figure for `CCOC(=O)c1ccc(NC(=O)CCc2nc(-c3ccc(Cl)cc3)no2)cc1` is -3.7%. On to `CC(=O)Nc1ccc(S(=O)(=O)N2CCSC2c2ccc(C)cc2)cc1` (centres undefined), for which the cytotoxicity was 0.6%.

`Cc1cc(C)cc(N2CCCn3c2nc2c3c(=O)n(CCN3CCOCC3)c(=O)n2C)c1`: the cytotoxicity was -6.7%. As to `CCOC(=O)c1[nH]c(C)c(C(=O)Nc2cc(Cl)ccc2C)c1C`, the cytotoxicity is 60.6% (active). As to `O=C(NCc1ccco1)C(c1ccncc1)N(CCC1=CCCCC1)C(=O)Cn1nnc2ccccc21` (centres undefined), the cytotoxicity is 1.6%. With `Cc1cccc(CN2CCN(C(c3ccccc3)c3ccc(Cl)cc3)CC2)c1` (centres undefined), the cytotoxicity is 95.1% (active). As for `O=C1NC2(CCCC2)N=C1c1ccc(Cl)cc1`, the figure is -2.7%.

Source of the values: PubChem BioAssay AID430 (Sanford-Burnham Center for Chemical Genomics, 2006).
